Test results as given in PubChem BioAssay (NCATS).
Results filed as inconclusive are left out. Active and inactive are the calls of the source. Calls come from the whole dose curve; as a rule, active = well fitted cell-killing curve with a large enough effect; inconclusive = small, poorly fitted or top-dose-only effect; inactive = flat fitted curve, though single readings scatter.

What was measured:
[1] = Cell Viability - LYMP2-017 (AID 972); conditions: LYMP2-017 lymphoblastoid cell viability; note: nearly all actives have a fitted effect of over 55% in size
Procedure, shortened: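 Human lymphoblastoid cells (2500/well) were seeded in complete medium, held 5 hr at 37 C, then exposed to compounds for 24 hr at 37 C. Intracellular ATP was read by CellTiter-Glo luminescence after 30 min at room temperature, with AC50 values from Hill-equation fits.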

[2] = Cell Viability - LYMP2-019 (AID 973); conditions: LYMP2-019 lymphoblastoid cell line viability; note: nearly all actives have a fitted effect of over 55% in size
Procedure, shortened: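 Human lymphoblastoid cells were seeded at 2500 cells/well, preincubated 5 hr at 37 C, then exposed to compounds for 24 hr at 37 C in complete medium. Intracellular ATP was measured by CellTiter-Glo luminescence; AC50 from Hill fits.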

[3] = Cell Viability - LYMP2-021 (AID 974); conditions: LYMP2-021 lymphoblastoid cells viability;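 note: compound exposure lasts 24 hours at 37 °C; nearly all actives have a fitted effect of over 55% in size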
Procedure, shortened: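 Human lymphoblastoid cells (2500/well) were preincubated 5 hr at 37 C, then exposed to compounds for 24 hr at 37 C in complete medium. Intracellular ATP was read by CellTiter-Glo luminescence; AC50 came from Hill-equation fits of concentration-response data.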

[4] = Cell Viability - LYMP2-023 (AID 975); conditions: LYMP2-023 lymphoblastoid cell viability; note: nearly all actives have a fitted effect of over 55% in size
Procedure, shortened: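 Human lymphoblastoid cells (2500/well) were preincubated 5 hr at 37 C, then exposed to compounds for 24 hr at 37 C in complete medium. Cellular ATP was read by CellTiter-Glo luminescence, and AC50 came from Hill-equation fits.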

[5] = Cell Viability - LYMP2-025 (AID 976); conditions: LYMP2-025 lymphoblastoid cell viability
Procedure, shortened: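 Human lymphoblastoid LYMP2-025 cells (2500/well) were pre-incubated 5 hr at 37 C, then treated with compounds for 24 hr at 37 C in complete medium. Viability was read as intracellular ATP by CellTiter-Glo luminescence; AC50 from Hill fits.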

[6] = Cell Viability - LYMP2-002 (AID 977); conditions: LYMP2-002 lymphoblastoid cell viability, qHTS
Procedure, shortened: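 Luminescent ATP readout (CellTiter-Glo, 30 min room temperature) after 24 h compound exposure at 37 C of a human lymphoblastoid line, 2500 cells/well. AC50 values derived by standard Hill fitting of qHTS concentration-response data.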

[7] = Cell Viability - LYMP2-006 (AID 978); conditions: LYMP2-006 lymphoblastoid cell viability, qHTS; note: nearly all actives have a fitted effect of over 60% in size
Procedure, shortened: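 Human lymphoblastoid cells, 2500 per well, were preincubated 5 hr at 37 C, then exposed to compounds for 24 hr at 37 C in complete medium. Viability was read as intracellular ATP by CellTiter-Glo luminescence; AC50 from Hill-equation fits of qHTS concentration-response data.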

[8] = Cell Viability - LYMP2-007 (AID 979); conditions: LYMP2-007 lymphoblastoid cell viability;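 note: cells exposed to compound for 24 h before reading; nearly all actives have a fitted effect of over 60% in size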
Procedure, shortened: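 Human lymphoblastoid cells (2500/well) were plated in complete medium, incubated 5 hr at 37 C, then exposed to compounds for 24 hr at 37 C. Intracellular ATP was read by CellTiter-Glo luminescence after 30 min at room temperature; AC50 from Hill fits.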

[9] = Cell Viability - LYMP2-008 (AID 980); conditions: LYMP2-008 lymphoblastoid cell viability, qHTS; note: nearly all actives have a fitted effect of over 60% in size
Procedure, shortened: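 Human lymphoblastoid cells (2500/well) were plated, held 5 hr at 37 C, then exposed to compounds for 24 hr at 37 C in complete medium. Intracellular ATP was read by CellTiter-Glo luminescence; AC50 from Hill-fitted concentration-response.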

[10] = Cell Viability - LYMP2-010 (AID 981); conditions: LYMP2-010 lymphoblastoid cell viability, qHTS; note: nearly all actives have a fitted effect of over 55% in size
Procedure, shortened: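 Human lymphoblastoid LYMP2-010 cells (2500/well) were preincubated 5 hr at 37 C, then exposed to compounds for 24 hr at 37 C in complete medium. Intracellular ATP was measured by CellTiter-Glo luminescence after 30 min at room temperature; AC50 from Hill-fitted concentration-response.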

[11] = Cell Viability - LYMP2-012 (AID 982); conditions: LYMP2-012 lymphoblastoid cell viability qHTS
[12] = Cell Viability - LYMP2-014 (AID 983); conditions: LYMP2-014 lymphoblastoid cells, viability qHTS; note: nearly all actives have a fitted effect of over 50% in size
Procedure, shortened: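 Human lymphoblastoid cells (2500/well) were pre-incubated 5 hr at 37 C, then exposed to compounds in complete medium for 24 hr at 37 C. Intracellular ATP was read by CellTiter-Glo luminescence after 30 min at room temperature; AC50 from Hill fits.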

[13] = Cell Viability - LYMP2-016 (AID 984); conditions: LYMP2-016 lymphoblastoid cell viability, qHTS; note: nearly all actives have a fitted effect of over 55% in size
Procedure, shortened: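 Human lymphoblastoid cells (LYMP2-016), 2500/well in complete medium, preincubated 5 hr at 37 C, then compound-treated 24 hr at 37 C. Intracellular ATP read by CellTiter-Glo luminescence after 30 min at room temperature; AC50 from Hill-equation concentration-response fits.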

[14] = Cell Viability - LYMP2-018 (AID 985); conditions: LYMP2-018 lymphoblastoid cells, viability (qHTS);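 note: compound exposure lasted 24 hr at 37 °C; nearly all actives have a fitted effect of over 50% in size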
Procedure, shortened: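 Human lymphoblastoid cells (2500/well) were pre-incubated 5 hr at 37 C, then exposed to compounds for 24 hr at 37 C in complete medium. Viability was read as intracellular ATP by CellTiter-Glo luminescence; AC50 values came from Hill-equation fits.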

[15] = Cell Viability - LYMP2-020 (AID 986); note: nearly all actives have a fitted effect of over 55% in size
Procedure, shortened: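 Human lymphoblastoid cells, 2500/well, were pre-incubated 5 hr at 37 C, then exposed to compounds for 24 hr at 37 C in complete medium. Intracellular ATP was read by CellTiter-Glo luminescence, and AC50 was derived by Hill fitting of concentration-response data.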

[16] = Cell Viability - LYMP2-022 (AID 987); conditions: LYMP2-022 lymphoblastoid cell viability; note: nearly all actives have a fitted effect of over 55% in size
Procedure, shortened: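 Human lymphoblastoid cells, 2500/well, preincubated 5 hr at 37 C, then exposed to compounds over a concentration range for 24 hr at 37 C in complete medium. Viability read as intracellular ATP by CellTiter-Glo luminescence after 30 min at room temperature; AC50 from Hill fits.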

[17] = Cell Viability - LYMP2-024 (AID 988); conditions: LYMP2-024 lymphoblastoid cell viability; note: nearly all actives have a fitted effect of over 60% in size
Procedure, shortened: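 Human lymphoblastoid cells (2500/well) in complete medium were preincubated 5 hr at 37 C, then exposed to compounds for 24 hr at 37 C. Intracellular ATP was read by CellTiter-Glo luminescence; AC50 from Hill-equation fits of concentration-response data.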

[18] = Cell Viability - LYMP2-026 (AID 989); conditions: LYMP2-026 lymphoblastoid cell viability, qHTS; note: nearly all actives have a fitted effect of over 50% in size
Procedure, shortened: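 Human lymphoblastoid cells (2500/well) in complete medium were preincubated 5 hr at 37 C, then exposed to compounds for 24 hr at 37 C. Cellular ATP was read by CellTiter-Glo luminescence; AC50 from Hill-equation fits of concentration-response data.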

[19] = Cell Viability - LYMP1-002 - Assay at 24 hr (AID 993); conditions: LYMP1-002 lymphoblastoid cells viability
Procedure, shortened: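 Human lymphoblastoid LYMP1-002 cells, 2500/well in complete medium, were treated with compounds for 24 h at 37 C; intracellular ATP was read by CellTiter-Glo luminescence. AC50 values came from Hill-equation fits of qHTS concentration-response data.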

Measured: Potency
Potency is the fitted concentration of half-maximal effect.

O=C1c2c(O)ccc([N+](=O)[O-])c2C(=O)c2c([N+](=O)[O-])ccc(O)c21
active: [1] 31.6 µM | [2] 39.8 µM | [3] 39.8 µM | [4] 39.8 µM | [5] 39.8 µM | [6] 39.8 µM | [7] 31.6 µM | [8] 39.8 µM | [9] 31.6 µM | [10] 31.6 µM | [11] 39.8 µM | [12] 39.8 µM | [13] 31.6 µM | [14] 39.8 µM | [15] 39.8 µM | [16] 39.8 µM | [17] 39.8 µM | [18] 39.8 µM | [19] 39.8 µM
